In PubChem BioAssay (NCI):
This is part of a sample that, as a whole, favours compounds with a hit. Of some 79,000 tested, about 15% had one in any assay. Calls of active or inactive are those of the source. Rule as the data show it: active = growth inhibition above about 70%; inactive = the rest.

Experiments:
[1] = NCI Yeast Anticancer Drug Screen. Data for the mec2-1 strain (AID 157); conditions: S. cerevisiae mec2-1 strain, active compounds read high
Summary of the method: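 Readout is yeast growth inhibition, normalised to vehicle-treated controls, in the mec2-1 strain exposed to compound.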

[2] = NCI Yeast Anticancer Drug Screen. Data for the rad14 strain (AID 159);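 also: 0% = growth of vehicle-treated control cultures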; conditions: S. cerevisiae rad14 strain growth inhibition, active compounds read high
Summary of the method: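 Vehicle-treated cultures served as the baseline for growth inhibition of a DNA repair-mutant yeast strain exposed to each compound.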

[3] = NCI Yeast Anticancer Drug Screen. Data for the sgs1 mgt1 strain (AID 161);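 also: 0% = growth of cultures given vehicle only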; conditions: S. cerevisiae sgs1 mgt1 strain, active compounds read high
Summary of the method: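 Percent growth inhibition was derived by comparing compound-exposed mutant yeast with vehicle-exposed cultures. The strain carries alterations in DNA damage repair.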

[4] = NCI Yeast Anticancer Drug Screen. Data for the CLN2oe strain (AID 163);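 also: 0% = growth of vehicle-only control cultures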; conditions: S. cerevisiae CLN2oe strain, active compounds read high
Summary of the method: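 Values reflect how much compound exposure reduced yeast growth, referenced to vehicle-exposed cells. Assay organism is a strain with a defined genetic change affecting cell-cycle control.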

[5] = NCI Yeast Anticancer Drug Screen. Data for the cln2 rad14 strain (AID 165);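 also: 0% = growth equal to vehicle treated cultures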; conditions: S. cerevisiae cln2 rad14 strain, active compounds read high
Summary of the method: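 Relative to vehicle controls, growth inhibition of compound-treated cln2 rad14 yeast was recorded.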

[6] = NCI Yeast Anticancer Drug Screen. Data for the bub3 strain (AID 167); conditions: S. cerevisiae bub3 mutant strain, active compounds read high
Summary of the method: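 Inhibition values come from growth of compound-treated mutant yeast normalised to vehicle-treated controls.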

[7] = NCI Yeast Anticancer Drug Screen. Data for the wt2 strain (AID 169);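 also: 0% = growth of vehicle-treated yeast cultures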; conditions: S. cerevisiae wt2 strain growth inhibition, active compounds read high
Summary of the method: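 Values express reduction in yeast growth under compound treatment, referenced to vehicle-treated cells.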

[8] = NCI Yeast Anticancer Drug Screen. Data for the mlh1 strain (AID 171);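 also: 0% = growth of vehicle-treated control cultures of the same strain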; conditions: S. cerevisiae mlh1 strain growth inhibition, active compounds read high
Summary of the method: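 Steps: expose the defined-mutant yeast strain to compound; expose a parallel culture to vehicle; measure growth; express compound effect as inhibition relative to the vehicle culture.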

[9] = NCI Yeast Anticancer Drug Screen. Data for the sgs1 strain (AID 173);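 also: 0% = growth of vehicle-only control cultures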; conditions: S. cerevisiae sgs1 mutant, active compounds read high
Summary of the method: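 Treat defined-mutant yeast with compound; measure growth; calculate inhibition relative to vehicle-treated cells.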

[10] = NCI Yeast Anticancer Drug Screen. Data for the mlh1 rad18 strain (AID 175); conditions: S. cerevisiae mlh1 rad18 strain growth inhibition, active compounds read high
Summary of the method: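 Test agents were incubated with a yeast strain of defined genotype (DNA damage repair defect). Inhibition of growth was derived by comparison with vehicle-exposed cultures.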

[11] = NCI Yeast Anticancer Drug Screen. Data for the rad52 strain (AID 147);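 also: 0% = growth of vehicle-treated control cultures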; conditions: S. cerevisiae rad52 mutant growth inhibition, active compounds read high
Summary of the method: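 Screen used a yeast mutant impaired in DNA repair. After compound exposure, growth was measured. Values reflect inhibition compared with vehicle-treated cells.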

[12] = NCI Yeast Anticancer Drug Screen. Data for the wt1 strain (AID 149);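 also: 0% = growth of vehicle-treated wt1 cultures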; conditions: S. cerevisiae wt1 strain (SPY 50644) growth inhibition, active compounds read high
Summary of the method: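 Vehicle-normalised growth inhibition; strain wt1; compound exposure.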

[13] = NCI Yeast Anticancer Drug Screen. Data for the rad50EPP+ strain (AID 151);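 also: 0% = growth of vehicle-treated control cultures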; conditions: S. cerevisiae rad50 mutant strain, active compounds read high
Summary of the method: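 Exposing the rad50EPP+ strain to each compound, growth was compared with vehicle-only cultures to give inhibition.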

[14] = NCI Yeast Anticancer Drug Screen. Data for the mgt1 strain (AID 153); conditions: S. cerevisiae mgt1 mutant growth inhibition, active compounds read high
Summary of the method: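 Genetically defined yeast (mgt1) treated with compound; inhibition of growth expressed against vehicle-treated controls.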

[15] = NCI Yeast Anticancer Drug Screen. Data for the rad50 strain (AID 155);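 also: 0% = growth of vehicle-only cultures of the same strain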; conditions: S. cerevisiae rad50 strain growth inhibition, active compounds read high
Summary of the method: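 A DNA repair-deficient yeast mutant serves as the test organism; compound-induced growth inhibition is calculated against vehicle-treated cells.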

[16] = at 5.0 µM (retest, dose inferred, filed as 0.5)
[17] = at 50.0 µM (retest, dose inferred, filed as 5.0)

Measured: growth inhibition

c1cc2c(cc1C1OC[C@H]3[C@@H](c4ccc5c(c4)OCO5)OC[C@@H]13)OCO2 (stereo partly specified)
inactive: [1]; [16] 2% | [1]; at 11.0 µM -4% | [1]; at 33.0 µM -5% | [1]; [17] 8% | [1]; at 50.0 µM -0.6% | [1]; at 100.0 µM -1% | [2]; at 1.2 µM 1% | [2]; at 3.7 µM 6% | [2]; at 11.0 µM 17% | [2]; at 33.0 µM 26% | [2]; at 100.0 µM 28% | [3]; [16] 7% | [3]; [17] 20% | [3]; at 50.0 µM 60% | [4]; at 1.2 µM -7% | [4]; at 3.7 µM -9% | [4]; at 11.0 µM -10% | [4]; at 33.0 µM -9% | [4]; at 100.0 µM -7% | [5]; [16] -2% | [5]; [17] -8% | [5]; at 50.0 µM 10.8% | [6]; at 1.2 µM 14% | [6]; at 3.7 µM 26% | [6]; at 11.0 µM 37% | [6]; at 33.0 µM 46% | [6]; at 100.0 µM 39% | [7]; at 1.2 µM -1% | [7]; at 3.7 µM 2% | [7]; at 11.0 µM 7% | [7]; at 33.0 µM 24% | [7]; at 100.0 µM 12% | [8]; at 1.2 µM -16% | [8]; at 3.7 µM -8% | [8]; at 11.0 µM -8% | [8]; at 33.0 µM -8% | [8]; at 100.0 µM -6% | [9]; at 1.2 µM -16% | [9]; at 3.7 µM -11% | [9]; at 11.0 µM 3% | [9]; at 33.0 µM 9% | [9]; at 100.0 µM 15% | [10]; [16] 7% | [10]; [17] 17% | [10]; at 50.0 µM 27.6%
active: [6]; [16] 70% | [6]; [17] 83% | [6]; at 50.0 µM 75.8%

COC1C(O)C(C)OC(OC2C(Oc3cccc4c(O)c5c(=O)oc6ccc(C)c7c(=O)oc(c34)c5c67)OC(C)C(O)C2O)C1O (stereo unspecified)
active: [11]; at 11.0 µM 85% | [11]; at 33.0 µM 87% | [11]; at 100.0 µM 89% | [15]; at 3.7 µM 78% | [15]; at 11.0 µM 83% | [15]; at 33.0 µM 84% | [15]; at 50.0 µM 88% | [15]; at 100.0 µM 84%
inactive: [11]; at 1.2 µM 41% | [11]; at 3.7 µM 67% | [12]; at 1.2 µM 6% | [12]; at 3.7 µM 2% | [12]; at 11.0 µM 8% | [12]; at 33.0 µM 17% | [12]; at 100.0 µM 12% | [13]; at 1.2 µM 7% | [13]; at 3.7 µM 22% | [13]; at 11.0 µM 31% | [13]; at 33.0 µM 39% | [13]; at 100.0 µM 35% | [14]; at 1.2 µM -4% | [14]; at 3.7 µM 7% | [14]; at 11.0 µM -4% | [14]; at 33.0 µM 25% | [14]; at 100.0 µM 18% | [15]; at 1.2 µM 57% | [15]; [16] 29% | [15]; [17] 68% | [1]; at 1.2 µM 1% | [1]; at 3.7 µM 4% | [1]; [16] 25% | [1]; at 11.0 µM 9% | [1]; at 33.0 µM 18% | [1]; [17] 15% | [1]; at 50.0 µM 33.8% | [1]; at 100.0 µM 34% | [2]; at 1.2 µM 5% | [2]; at 3.7 µM 9% | [2]; at 11.0 µM 20% | [2]; at 33.0 µM 30% | [2]; at 100.0 µM 32% | [3]; [16] 28% | [3]; [17] -2% | [3]; at 50.0 µM 3.65% | [4]; at 1.2 µM 1% | [4]; at 3.7 µM 1% | [4]; at 11.0 µM 9% | [4]; at 33.0 µM 2% | [4]; at 100.0 µM 17% | [5]; [16] 19% | [5]; [17] 5% | [5]; at 50.0 µM -3.1% | [6]; at 1.2 µM -5% | [6]; at 3.7 µM -3% | [6]; [16] 23% | [6]; at 11.0 µM -1% | [6]; at 33.0 µM -2% | [6]; [17] -5% | [6]; at 50.0 µM 57.7% | [6]; at 100.0 µM 14% | [7]; at 1.2 µM 0% | [7]; at 3.7 µM 3% | [7]; at 11.0 µM 12% | [7]; at 33.0 µM 22% | [7]; at 100.0 µM 20% | [8]; at 1.2 µM 0% | [8]; at 3.7 µM 6% | [8]; at 11.0 µM 9% | [8]; at 33.0 µM 17% | [8]; at 100.0 µM 30% | [9]; at 1.2 µM 1% | [9]; at 3.7 µM 4% | [9]; at 11.0 µM 15% | [9]; at 33.0 µM 20% | [9]; at 100.0 µM 22% | [10]; [16] -2% | [10]; [17] -4% | [10]; at 50.0 µM 46.2%
